# Compounds without any hit were thinned out: in the full panel of roughly 79,000, 15% have a hit. Unmarked numbers belong to inactive results. Active and inactive are the calls of the source. Rule as the data show it: active = growth inhibition above about 70%; inactive = the rest.
# Key:
# [1] = NCI Yeast Anticancer Drug Screen. Data for the wt1 strain (AID 149);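 also: 0% = growth of vehicle-treated wt1 cultures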; details: S. cerevisiae wt1 strain (SPY 50644) growth inhibition, hits give high values
# Outline: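 Measured: growth of wt1 yeast under compound versus vehicle treatment, reported as inhibition.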
# [2] = NCI Yeast Anticancer Drug Screen. Data for the rad50EPP+ strain (AID 151);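 also: 0% = growth of vehicle-treated control cultures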; details: S. cerevisiae rad50 mutant strain, hits give high values
# Outline: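 Read-out is yeast growth inhibition relative to vehicle; cells used were the rad50EPP+ strain.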
# [3] = NCI Yeast Anticancer Drug Screen. Data for the mgt1 strain (AID 153); details: S. cerevisiae mgt1 mutant growth inhibition, hits give high values
# Outline: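 Measured: inhibition of mgt1 yeast growth by compound, normalized to vehicle-treated cultures.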
# [4] = NCI Yeast Anticancer Drug Screen. Data for the rad50 strain (AID 155);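 also: 0% = growth of vehicle-only cultures of the same strain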; details: S. cerevisiae rad50 strain growth inhibition, hits give high values
# Outline: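 Growth of the mutant yeast was measured after compound exposure and referenced to vehicle-treated cultures.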
# [5] = NCI Yeast Anticancer Drug Screen. Data for the mec2-1 strain (AID 157); details: S. cerevisiae mec2-1 strain, hits give high values
# Outline: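 Using mec2-1 yeast: add compound, measure growth, express inhibition versus vehicle-treated cultures.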
# [6] = NCI Yeast Anticancer Drug Screen. Data for the rad14 strain (AID 159);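 also: 0% = growth of vehicle-treated control cultures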; details: S. cerevisiae rad14 strain growth inhibition, hits give high values
# Outline: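 Here, inhibition of yeast growth was measured after compound exposure, using a strain with a genetic defect in DNA damage repair and vehicle-treated cultures as the reference.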
# [7] = NCI Yeast Anticancer Drug Screen. Data for the sgs1 mgt1 strain (AID 161);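 also: 0% = growth of cultures given vehicle only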; details: S. cerevisiae sgs1 mgt1 strain, hits give high values
# Outline: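 Compounds are added to genetically altered yeast, and growth is compared with cultures given vehicle alone to give percent inhibition.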
# [8] = NCI Yeast Anticancer Drug Screen. Data for the CLN2oe strain (AID 163);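 also: 0% = growth of vehicle-only control cultures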; details: S. cerevisiae CLN2oe strain, hits give high values
# Outline: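 Whole-cell yeast growth assay. A strain engineered for altered cell-cycle control received compound, and inhibition relative to vehicle-treated cultures was recorded.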
# [9] = NCI Yeast Anticancer Drug Screen. Data for the cln2 rad14 strain (AID 165);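 also: 0% = growth equal to vehicle treated cultures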; details: S. cerevisiae cln2 rad14 strain, hits give high values
# Outline: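 Yeast strain cln2 rad14, bearing defects in cell cycle control and DNA repair, serves as the test system; values reflect growth inhibition compared with vehicle.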
# [10] = NCI Yeast Anticancer Drug Screen. Data for the bub3 strain (AID 167); details: S. cerevisiae bub3 mutant strain, hits give high values
# Outline: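 Whole-cell yeast assay. The mutant strain was incubated with compounds, and growth inhibition was determined by comparison with vehicle-treated cells.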
# [11] = NCI Yeast Anticancer Drug Screen. Data for the wt2 strain (AID 169);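 also: 0% = growth of vehicle-treated yeast cultures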; details: S. cerevisiae wt2 strain growth inhibition, hits give high values
# Outline: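 Treated yeast vs. vehicle-treated yeast: growth inhibition determined.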
# [12] = NCI Yeast Anticancer Drug Screen. Data for the mlh1 strain (AID 171);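 also: 0% = growth of vehicle-treated control cultures of the same strain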; details: S. cerevisiae mlh1 strain growth inhibition, hits give high values
# Outline: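 A yeast strain with a defined genetic lesion serves as the test organism. Cultures receive compound or vehicle, and growth is measured.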
# [13] = NCI Yeast Anticancer Drug Screen. Data for the sgs1 strain (AID 173);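 also: 0% = growth of vehicle-only control cultures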; details: S. cerevisiae sgs1 mutant, hits give high values
# Outline: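 A genetically defined yeast mutant is incubated with the test compound, and its growth is compared to that of the same strain given vehicle.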
# [14] = NCI Yeast Anticancer Drug Screen. Data for the mlh1 rad18 strain (AID 175); details: S. cerevisiae mlh1 rad18 strain growth inhibition, hits give high values
# Outline: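 Steps: expose repair-defective yeast to compound; measure growth; express inhibition against vehicle-treated controls.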
# [15] = NCI Yeast Anticancer Drug Screen. Data for the rad18 strain (AID 177); details: S. cerevisiae rad18 mutant growth inhibition, hits give high values
# Outline: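 Measured value is growth inhibition of a yeast strain bearing a DNA repair alteration, referenced to vehicle-treated cells.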
# [16] = at 5.0 µM (retest, dose inferred, filed as 0.5)
# [17] = at 50.0 µM (retest, dose inferred, filed as 5.0)
smiles,measurement,setting,value
Oc1ccc(Br)cc1C=Nc1cccc(C(F)(F)F)c1,growth inhibition,[1]; at 1.2 µM,-2%
same,growth inhibition,[1]; at 3.7 µM,-7%
same,growth inhibition,[1]; at 11.0 µM,9%
same,growth inhibition,[1]; at 33.0 µM,91% (active)
same,growth inhibition,[1]; at 100.0 µM,97% (active)
same,growth inhibition,[2]; at 1.2 µM,0%
same,growth inhibition,[2]; at 3.7 µM,4%
same,growth inhibition,[2]; at 11.0 µM,10%
same,growth inhibition,[2]; at 33.0 µM,30%
same,growth inhibition,[2]; at 100.0 µM,64%
same,growth inhibition,[3]; at 1.2 µM,-2%
same,growth inhibition,[3]; at 3.7 µM,21%
same,growth inhibition,[3]; at 11.0 µM,75% (active)
same,growth inhibition,[3]; at 33.0 µM,96% (active)
same,growth inhibition,[3]; at 100.0 µM,97% (active)
same,growth inhibition,[4]; at 1.2 µM,-28%
same,growth inhibition,[4]; at 3.7 µM,-20%
same,growth inhibition,[4]; [16],16%
same,growth inhibition,[4]; at 11.0 µM,32%
same,growth inhibition,[4]; at 33.0 µM,91% (active)
same,growth inhibition,[4]; [17],92% (active)
same,growth inhibition,[4]; at 50.0 µM,70.5% (active)
same,growth inhibition,[4]; at 100.0 µM,97% (active)
same,growth inhibition,[5]; at 1.2 µM,3%
same,growth inhibition,[5]; at 3.7 µM,-7%
same,growth inhibition,[5]; [16],-17%
same,growth inhibition,[5]; at 11.0 µM,59%
same,growth inhibition,[5]; at 33.0 µM,97% (active)
same,growth inhibition,[5]; [17],97% (active)
same,growth inhibition,[5]; at 50.0 µM,85.5% (active)
same,growth inhibition,[5]; at 100.0 µM,97% (active)
same,growth inhibition,[6]; at 1.2 µM,6%
same,growth inhibition,[6]; at 3.7 µM,13%
same,growth inhibition,[6]; at 11.0 µM,91% (active)
same,growth inhibition,[6]; at 33.0 µM,97% (active)
same,growth inhibition,[6]; at 100.0 µM,97% (active)
same,growth inhibition,[7]; [16],1%
same,growth inhibition,[7]; [17],63%
same,growth inhibition,[7]; at 50.0 µM,81.7% (active)
same,growth inhibition,[8]; at 1.2 µM,-4%
same,growth inhibition,[8]; at 3.7 µM,-1%
same,growth inhibition,[8]; at 11.0 µM,-1%
same,growth inhibition,[8]; at 33.0 µM,1%
same,growth inhibition,[8]; at 100.0 µM,25%
same,growth inhibition,[9]; [16],28%
same,growth inhibition,[9]; [17],86% (active)
same,growth inhibition,[9]; at 50.0 µM,61%
same,growth inhibition,[10]; at 1.2 µM,-6%
same,growth inhibition,[10]; at 3.7 µM,-1%
same,growth inhibition,[10]; [16],42%
same,growth inhibition,[10]; at 11.0 µM,-5%
same,growth inhibition,[10]; at 33.0 µM,0%
same,growth inhibition,[10]; [17],94% (active)
same,growth inhibition,[10]; at 50.0 µM,88.2% (active)
same,growth inhibition,[10]; at 100.0 µM,28%
same,growth inhibition,[11]; at 1.2 µM,-1%
same,growth inhibition,[11]; at 3.7 µM,-1%
same,growth inhibition,[11]; at 11.0 µM,0%
same,growth inhibition,[11]; at 33.0 µM,10%
same,growth inhibition,[11]; at 100.0 µM,65%
same,growth inhibition,[12]; at 1.2 µM,-1%
same,growth inhibition,[12]; at 3.7 µM,17%
same,growth inhibition,[12]; at 11.0 µM,68%
same,growth inhibition,[12]; at 33.0 µM,96% (active)
same,growth inhibition,[12]; at 100.0 µM,97% (active)
same,growth inhibition,[13]; at 1.2 µM,14%
same,growth inhibition,[13]; at 3.7 µM,10%
same,growth inhibition,[13]; at 11.0 µM,65%
same,growth inhibition,[13]; at 33.0 µM,94% (active)
same,growth inhibition,[13]; at 100.0 µM,97% (active)
same,growth inhibition,[14]; [16],48%
same,growth inhibition,[14]; [17],97% (active)
same,growth inhibition,[14]; at 50.0 µM,66.9%
same,growth inhibition,[15]; at 1.2 µM,-15%
same,growth inhibition,[15]; at 3.7 µM,-12%
same,growth inhibition,[15]; at 11.0 µM,16%
same,growth inhibition,[15]; at 33.0 µM,83% (active)
same,growth inhibition,[15]; at 100.0 µM,97% (active)
N#C/C(=C1C=C/C(=N\O)C(Cl)=C\1)c1ccccc1,growth inhibition,[1]; at 1.2 µM,-2%
same,growth inhibition,[1]; at 3.7 µM,-5%
same,growth inhibition,[1]; at 11.0 µM,2%
same,growth inhibition,[1]; at 33.0 µM,0%
same,growth inhibition,[1]; at 100.0 µM,3%
same,growth inhibition,[2]; at 1.2 µM,2%
same,growth inhibition,[2]; at 3.7 µM,16%
same,growth inhibition,[2]; at 11.0 µM,26%
same,growth inhibition,[2]; at 33.0 µM,21%
same,growth inhibition,[2]; at 100.0 µM,24%
same,growth inhibition,[3]; at 1.2 µM,-3%
same,growth inhibition,[3]; at 3.7 µM,1%
same,growth inhibition,[3]; at 11.0 µM,3%
same,growth inhibition,[3]; at 33.0 µM,5%
same,growth inhibition,[3]; at 100.0 µM,10%
same,growth inhibition,[4]; at 1.2 µM,0%
same,growth inhibition,[4]; at 3.7 µM,3%
same,growth inhibition,[4]; [16],24%
same,growth inhibition,[4]; at 11.0 µM,8%
same,growth inhibition,[4]; at 33.0 µM,13%
same,growth inhibition,[4]; [17],76% (active)
same,growth inhibition,[4]; at 50.0 µM,55.8%
same,growth inhibition,[4]; at 100.0 µM,14%
same,growth inhibition,[5]; at 1.2 µM,-1%
same,growth inhibition,[5]; at 3.7 µM,0%
same,growth inhibition,[5]; [16],-11%
same,growth inhibition,[5]; at 11.0 µM,2%
same,growth inhibition,[5]; at 33.0 µM,5%
same,growth inhibition,[5]; [17],36%
same,growth inhibition,[5]; at 50.0 µM,43%
same,growth inhibition,[5]; at 100.0 µM,14%
same,growth inhibition,[6]; at 1.2 µM,2%
same,growth inhibition,[6]; at 3.7 µM,8%
same,growth inhibition,[6]; at 11.0 µM,15%
same,growth inhibition,[6]; at 33.0 µM,17%
same,growth inhibition,[6]; at 100.0 µM,26%
same,growth inhibition,[7]; [16],52%
same,growth inhibition,[7]; [17],85% (active)
same,growth inhibition,[7]; at 50.0 µM,40.1%
same,growth inhibition,[8]; at 1.2 µM,2%
same,growth inhibition,[8]; at 3.7 µM,3%
same,growth inhibition,[8]; at 11.0 µM,6%
same,growth inhibition,[8]; at 33.0 µM,15%
same,growth inhibition,[8]; at 100.0 µM,13%
same,growth inhibition,[9]; [16],12%
same,growth inhibition,[9]; [17],46%
same,growth inhibition,[9]; at 50.0 µM,-43.9%
same,growth inhibition,[10]; at 1.2 µM,-1%
same,growth inhibition,[10]; at 3.7 µM,2%
same,growth inhibition,[10]; [16],37%
same,growth inhibition,[10]; at 11.0 µM,4%
same,growth inhibition,[10]; at 33.0 µM,14%
same,growth inhibition,[10]; [17],71% (active)
same,growth inhibition,[10]; at 50.0 µM,72.7% (active)
same,growth inhibition,[10]; at 100.0 µM,16%
same,growth inhibition,[11]; at 1.2 µM,-13%
same,growth inhibition,[11]; at 3.7 µM,-11%
same,growth inhibition,[11]; at 11.0 µM,-9%
same,growth inhibition,[11]; at 33.0 µM,-9%
same,growth inhibition,[11]; at 100.0 µM,-1%
same,growth inhibition,[12]; at 1.2 µM,-4%
same,growth inhibition,[12]; at 3.7 µM,4%
same,growth inhibition,[12]; at 11.0 µM,7%
same,growth inhibition,[12]; at 33.0 µM,10%
same,growth inhibition,[12]; at 100.0 µM,23%
same,growth inhibition,[13]; at 1.2 µM,-3%
same,growth inhibition,[13]; at 3.7 µM,7%
same,growth inhibition,[13]; at 11.0 µM,6%
same,growth inhibition,[13]; at 33.0 µM,16%
same,growth inhibition,[13]; at 100.0 µM,33%
same,growth inhibition,[14]; [16],45%
same,growth inhibition,[14]; [17],87% (active)
same,growth inhibition,[14]; at 50.0 µM,80.7% (active)
same,growth inhibition,[15]; at 1.2 µM,-1%
same,growth inhibition,[15]; at 3.7 µM,1%
same,growth inhibition,[15]; at 11.0 µM,-2%
same,growth inhibition,[15]; at 33.0 µM,2%
same,growth inhibition,[15]; at 100.0 µM,13%

# — PubChem BioAssay (NCI)
